Assay outcomes as filed in PubChem.
KB-V1 cytotox = KB-V1 MDR subline cytotoxicity | KB-V1 MDR cells viability, CellTiter-Glo, 72 h | 400,000 tested, 3.4% active | Potency, µM (doses to about 46.1 µM), most hits filed as cytotoxic; further: nearly all actives have a fitted effect of over 60% in size
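KB-V1 MDR subline cells in DMEM (phenol-red free, 10% FBS) exposed to compounds in qHTS concentration series for 72 h at 37 degrees C. Viability read by CellTiter-Glo luminescence; concentration-effect curves fitted after normalization and correction.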
MCF10A rerep = DNA re-replication induction in MCF 10a cells. MCF 10A DNA re-replication, Hoechst nuclear intensity, 48 h. Potency, µM (highest dose often 46.1 µM), actives largely listed as activators. 350,000 tested, 2.9% active; further: nearly all actives have a fitted effect of over 50% in size
HT1080-NT tox = kills 2HG-producing HT-1080-NT fibrosarcoma cells. Potency, µM (series often up to 46.1 µM), most hits filed as cytotoxic. 360,000 tested, 1.6% active. HT-1080-NT fibrosarcoma viability, CellTiter-Glo ATP luminescence, 48 h;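 further: NT is the 2HG producing partner of a matched IDH1 knockdown line; nearly all actives have a fitted effect of over 55% in size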
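Fibrosarcoma NT cells, 750 per well in 5% FBS RPMI, were exposed to compound for 48 hours. Viability: CellTiter-Glo luminescence.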
SW480 rereplic = induces DNA re-replication in SW480 colon adenocarcinoma cells. SW480 DNA re-replication, Hoechst DNA content imaging, 48 h. Potency, µM (titrated, usually from 46.1 µM), most hits filed as activators. 340,000 tested, 1.8% active. AID 624297; further: nearly all actives have a fitted effect of over 55% in size
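Cells (250 per well) received 23 nL compound or DMSO by pin tool and were kept 48 hr at 37 C, 5% CO2. Nuclei were then stained with Hoechst for 40 min and scanned for DNA content.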
KB-3-1 cytotox = kills parental KB-3-1 adenocarcinoma cells. KB-3-1 viability, CellTiter-Glo ATP luminescence, 72 h. 400,000 tested, 1.4% active. Potency, µM (doses to about 46.1 µM), usual class: cytotoxic. AID 1347075; further: nearly all actives have a fitted effect of over 60% in size
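Cytotoxicity measured as CellTiter-Glo luminescence after 72 h at 37 C. Compound titrations were pinned onto drug-naive KB-3-1 parental adenocarcinoma cells grown in DMEM with 10% FBS, and normalized data fitted to concentration-response curves.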
HT1080 IDH1KD tx = HT-1080 IDH1 knockdown cell toxicity (counter line); HT-1080 IDH1 knockdown viability, ATP luminescence, 48 h; 360,000 tested, 2% active; AID 686971; Potency, µM (top dose mostly 46.1 µM), hits mostly cytotoxic
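Cytotoxicity counter-line: IDH1KD HT-1080, 48 h, CellTiter-Glo. Curves classed by r2, magnitude and activity.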
Hits are given with their value; [ ] = another dose, or the depositor's remark. Sampled rows, rich in hits. Any-hit rate of the full collection: about 8%. The call rests on the fitted dose curve; in most records, active means well fitted curve in the direction sought with a large enough effect; inconclusive means small, poorly fitted or top-dose-only effect, or another doubt; inactive means no such curve, though single readings can be large; an effect the other way counts as inactive or inconclusive.

For CCOC(=O)c1c(C)n(C)c2ccc(OCC(O)Cn3c(C)nc4ccccc43)cc12 (stereo not drawn) the results were KB-V1 cytotox 13µM, MCF10A rerep inconclusive, HT1080-NT tox inactive, SW480 rereplic inactive, KB-3-1 cytotox inactive and HT1080 IDH1KD tx inconclusive.
CCCS(=O)(=O)NC(=O)C1(C)CCCN(C(=O)c2sccc2C)C1 (stereo not drawn) was read as KB-V1 cytotox inactive, HT1080-NT tox inactive, KB-3-1 cytotox inactive and HT1080 IDH1KD tx inactive.
`C/C=C/C=C/C(=O)OC(C)C(=O)Nc1cc([N+](=O)[O-])ccc1OC` (stereo not drawn) gave KB-V1 cytotox inactive, MCF10A rerep inactive, HT1080-NT tox inactive, SW480 rereplic inactive, KB-3-1 cytotox inactive and HT1080 IDH1KD tx inactive.
Screening CCN(CC)c1ccc2cc(C(N)=O)c(=O)oc2c1 returned KB-V1 cytotox inactive, MCF10A rerep inactive, HT1080-NT tox inactive, SW480 rereplic inconclusive, KB-3-1 cytotox inactive and HT1080 IDH1KD tx inactive.
`O=C(OC1C[C@H]2CC[C@@H](C1)[N+]21CCCC1)C(O)(c1ccccc1)c1ccccc1` (stereo partly drawn) gave MCF10A rerep inactive and SW480 rereplic inactive.
Screening CCCCC(=O)Nc1nc(C)c(-c2csc(Nc3ccccc3OC)n2)s1 returned KB-V1 cytotox inactive, MCF10A rerep inconclusive, HT1080-NT tox inactive, SW480 rereplic inactive, KB-3-1 cytotox inconclusive and HT1080 IDH1KD tx inactive.
CC1CC(C)CN(C(=O)COC(=O)CCC(=O)c2cccs2)C1 (stereo not drawn) was read as KB-V1 cytotox inactive, MCF10A rerep inactive, HT1080-NT tox inactive, SW480 rereplic inactive, KB-3-1 cytotox inactive and HT1080 IDH1KD tx inactive.
`C[C@H](CO)N1C[C@H](C)[C@H](CN(C)S(=O)(=O)c2cccs2)Oc2ccc(NC(=O)Nc3ccc4c(c3)OCO4)cc2CC1=O` gave KB-V1 cytotox inconclusive, MCF10A rerep inconclusive, HT1080-NT tox inconclusive, SW480 rereplic 16.4µM, KB-3-1 cytotox inconclusive and HT1080 IDH1KD tx inconclusive.
For NC(N)=N/N=C/c1ccc(Cl)c(Cl)c1 the results were KB-V1 cytotox 20.6µM, MCF10A rerep inconclusive, HT1080-NT tox inconclusive, SW480 rereplic inconclusive, KB-3-1 cytotox 16.4µM and HT1080 IDH1KD tx inconclusive.
`CC(C)NC(=O)NC(=O)COC(=O)c1c2c(nc3ccccc13)CCC2` gave KB-V1 cytotox 20.6µM, MCF10A rerep 23.1µM, HT1080-NT tox inconclusive, SW480 rereplic inactive, KB-3-1 cytotox inactive and HT1080 IDH1KD tx 25.9µM.
Cc1nc(SCC(=O)Nc2ccc(S(=O)(=O)N3CCOCC3)cc2)c2c(C)c(C)sc2n1 was read as KB-V1 cytotox inactive, MCF10A rerep inconclusive, HT1080-NT tox inactive, SW480 rereplic inactive, KB-3-1 cytotox 5.8µM and HT1080 IDH1KD tx inconclusive.
COCCNC(=O)CSc1nc2ccccc2c(=O)n1CCCC(=O)NCc1ccccc1 was read as KB-V1 cytotox 16.4µM, MCF10A rerep inactive, HT1080-NT tox inactive, SW480 rereplic inactive, KB-3-1 cytotox inactive and HT1080 IDH1KD tx inactive.
Cc1nc(OCC(=O)c2ccc(Cl)cc2)c(C#N)c2c1COC(C)(C)C2 was read as KB-V1 cytotox inactive, MCF10A rerep 4.6µM, HT1080-NT tox inactive, SW480 rereplic 21µM, KB-3-1 cytotox inactive and HT1080 IDH1KD tx inactive.
`O=C(c1ccccc1)N1CCN(CC#Cc2ccccc2)CC1` gave KB-V1 cytotox inactive, MCF10A rerep inactive, HT1080-NT tox inactive, SW480 rereplic inactive, KB-3-1 cytotox inactive and HT1080 IDH1KD tx inactive.
Cc1cc(N=Cc2c(O)ccc3cc(Br)ccc23)no1 was read as KB-V1 cytotox inactive, MCF10A rerep 13µM, HT1080-NT tox inactive, SW480 rereplic inactive, KB-3-1 cytotox inactive and HT1080 IDH1KD tx inactive.
Screening Cc1ccc2[nH]c(=O)c(CN(c3cccc(C)c3C)S(=O)(=O)c3ccccc3)cc2c1 returned KB-V1 cytotox inconclusive, MCF10A rerep inconclusive, HT1080-NT tox inactive, SW480 rereplic inactive, KB-3-1 cytotox 6.51µM and HT1080 IDH1KD tx inconclusive.
For CN(CC1CCCO1)S(=O)(=O)c1ccc(C(=O)Nc2nccs2)cc1 (stereo not drawn) the results were KB-V1 cytotox 18µM, MCF10A rerep inactive, HT1080-NT tox inactive, SW480 rereplic inactive, KB-3-1 cytotox inactive and HT1080 IDH1KD tx inactive.
O=C(O)c1c(NC(=O)N(CCO)Cc2ccccc2)sc2c1CCCC2 was read as KB-V1 cytotox inactive, MCF10A rerep inactive, HT1080-NT tox inactive, SW480 rereplic inactive, KB-3-1 cytotox inactive and HT1080 IDH1KD tx inactive.
COc1cccc(-c2nn(C)c3sc(C(=O)Nc4ccc5c(c4)OCCO5)cc23)c1 was read as KB-V1 cytotox 18µM, MCF10A rerep inconclusive, HT1080-NT tox inactive, SW480 rereplic inactive, KB-3-1 cytotox inactive and HT1080 IDH1KD tx inactive.
Screening CC1(C)Cc2c(c(-c3ccco3)nc3sc4c(NCC5CCCO5)ncnc4c23)CO1 (stereo not drawn) returned KB-V1 cytotox inconclusive, MCF10A rerep 23.1µM, HT1080-NT tox inconclusive, SW480 rereplic inconclusive, KB-3-1 cytotox inconclusive and HT1080 IDH1KD tx inconclusive.
`COc1ccc(-c2ccc3c(c2)S(=O)(=O)c2cccc(C(=O)N4CCN(C5CCCCC5)CC4)c2C3=O)cc1OC` gave KB-V1 cytotox inactive, MCF10A rerep 20.6µM, HT1080-NT tox inactive, SW480 rereplic 20.6µM, KB-3-1 cytotox inactive and HT1080 IDH1KD tx inactive.
Screening Cc1ccc(NC(=S)N(CCCN2CCC(C)CC2)Cc2ccco2)cc1C returned KB-V1 cytotox 23µM, MCF10A rerep inconclusive, HT1080-NT tox inactive, SW480 rereplic inactive, KB-3-1 cytotox inactive and HT1080 IDH1KD tx inactive.
Cc1ccc(NC(=O)c2ccco2)cc1C was read as KB-V1 cytotox inactive, MCF10A rerep inactive, HT1080-NT tox inactive, SW480 rereplic inactive, KB-3-1 cytotox inactive and HT1080 IDH1KD tx inactive.
`CN(C)c1nc(Nc2ccc(F)cc2)nc(Oc2ccc(F)cc2)n1` gave KB-V1 cytotox inactive, MCF10A rerep inactive, HT1080-NT tox inactive, SW480 rereplic inactive, KB-3-1 cytotox inactive and HT1080 IDH1KD tx inactive.
`Cc1ccc(C)c(CSCc2nc3ccccc3[nH]2)c1` gave KB-V1 cytotox inactive, MCF10A rerep 18µM, HT1080-NT tox inactive, SW480 rereplic inactive, KB-3-1 cytotox inactive and HT1080 IDH1KD tx inactive.
For COc1ccc(C(=O)N2CCn3c2nc2ccccc23)cc1 the results were KB-V1 cytotox inactive, MCF10A rerep inactive, HT1080-NT tox inactive, SW480 rereplic inactive, KB-3-1 cytotox inactive and HT1080 IDH1KD tx inactive.
For COc1ccc(-c2ccc3c(c2)S(=O)(=O)c2cccc(C(=O)NCc4cccc(OC(F)(F)F)c4)c2C3=O)cc1OC the results were KB-V1 cytotox inactive, MCF10A rerep 1.84µM, HT1080-NT tox inactive, SW480 rereplic inactive, KB-3-1 cytotox inactive and HT1080 IDH1KD tx inactive.
CC(=O)Nc1nc2ccccc2n1Cc1ccccc1Cl was read as KB-V1 cytotox inconclusive, MCF10A rerep inconclusive, HT1080-NT tox 18.4µM, SW480 rereplic inactive, KB-3-1 cytotox inconclusive and HT1080 IDH1KD tx inconclusive.
